# NOMO-1 viab: STK33 inhibitor candidate reducing NOMO-1 cell viability. inhibition, % (no concentration beside the values). hit rate 7.5% among 37,000. NOMO-1 AML viability, CellTiter-Glo luminescence, 72 h. AID 2330; in the data active means inhibition above about 80%; inconclusive means no clear call, values can overlap the other calls
# PD-1 reverse act: activators reversing PD-1 mediated T-cell inhibition; primary human CD4 T cells, PD-L1 beads, CellTiter-Glo 96 h; activation, % (no concentration beside the values); 29,000 tested, under 10 active; call rule not given here;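 further: 0% = median vehicle wells and 100% = positive control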
# STK33 kin inh: human STK33 kinase inhibition; hit rate 0.44% among 27,000; inhibition, % at 12.5 µM; ADP-Glo luminescence, MBP substrate; in the data active means inhibition above about 20%; inconclusive means no clear call, values can overlap the other calls
# Target sequence (Q9BYT3 whole entry, looked up): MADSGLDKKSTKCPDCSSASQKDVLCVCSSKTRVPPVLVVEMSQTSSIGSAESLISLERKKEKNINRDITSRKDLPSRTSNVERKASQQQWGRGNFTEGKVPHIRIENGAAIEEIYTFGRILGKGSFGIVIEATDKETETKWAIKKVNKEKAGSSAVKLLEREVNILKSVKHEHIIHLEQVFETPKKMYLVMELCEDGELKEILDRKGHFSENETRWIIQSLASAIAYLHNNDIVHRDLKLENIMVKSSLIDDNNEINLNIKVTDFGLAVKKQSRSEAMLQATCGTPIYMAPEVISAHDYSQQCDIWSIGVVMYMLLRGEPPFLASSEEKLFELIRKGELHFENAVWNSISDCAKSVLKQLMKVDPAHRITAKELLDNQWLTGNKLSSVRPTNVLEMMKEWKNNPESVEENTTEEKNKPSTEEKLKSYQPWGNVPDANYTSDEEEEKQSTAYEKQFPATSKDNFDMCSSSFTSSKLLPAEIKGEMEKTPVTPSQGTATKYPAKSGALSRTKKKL
# Starred values were filed as active, the others as inactive; ? = inconclusive; / = no result shown. The sample as a whole holds a higher share of hits than the screen did.
SMILES,NOMO-1 viab,PD-1 reverse act,STK33 kin inh
COc1ccc(/C=C/C(=O)c2cc(O)ccc2O)cc1,65,/,-7
Cn1cnnc1SCc1nc2ccc([N+](=O)[O-])cc2[nH]1,19,/,-2
CS(=O)(=O)N(CC(=O)Nc1cc(Cl)ccc1Oc1ccccc1)c1ccccc1Br,46,-3,4
COC(=O)c1cc(Cc2ccccc2)sc1NC(=O)c1cc(-c2cccnc2)nc2ccccc12,9,/,0
C[C@H](CO)N1C[C@H](C)[C@H](CN(C)Cc2ccc(Oc3ccccc3)cc2)Oc2c(NC(=O)c3ccc(-c4nccs4)cc3)cccc2C1=O,112*,-3,/
C[C@@H]1CN([C@@H](C)CO)C(=O)c2cc(NC(=O)Nc3cccc4ccccc34)ccc2O[C@H]1CN(C)CC1CCCCC1,56,-1,-1
CC(C)CC1NC(=O)C2CCCN2C1=O (stereo unspecified),-4,0,-5
C[C@@H]1CN([C@@H](C)CO)C(=O)Cc2cc(NC(=O)CCCCCC(=O)Nc3ccccc3N)ccc2O[C@@H]1CN(C)Cc1ccc(Oc2ccccc2)cc1,140*,-1,/
CS(=O)(=O)N(CC(=O)Nc1ccc2ccccc2c1)c1ccc(F)cc1,41,1,0
COc1ccc(CN(C)C[C@@H]2Oc3c(NS(=O)(=O)c4ccc(OC)cc4)cccc3C(=O)N([C@@H](C)CO)C[C@H]2C)cc1,-3,/,/
CC(=O)N[C@@H](Cc1c[nH]c2ccccc12)C(N)=O,17,/,-1
C[C@@H]1CN([C@H](C)CO)C(=O)c2cc(NC(=O)CCC(F)(F)F)ccc2O[C@@H]1CN(C)Cc1ccc(C(=O)Nc2ccccc2N)cc1,104*,-3,/
O=C1CC(c2ccccc2)Oc2cc(O)cc(O)c21 (stereo unspecified),10,-2,0
O=C(Nc1sc2c(c1C(=O)Nc1ccccc1)CCCC2)c1ccccc1,32,-1,/
C[C@H](CO)N1C[C@H](C)[C@@H](CN(C)CC2CCCCC2)Oc2c(NC(=O)C3CCCCC3)cccc2C1=O,96*,/,/
CC(C)Nc1nc(Oc2ccc(=O)[nH]n2)nc(N(C)C)n1,8,1,0
O=C1Nc2ccccc2-c2nc3ccccc3c(=O)n2-c2c(O)cccc21,8,0,-3
Cc1ccc(S(=O)(=O)N(C)CC(=O)Nc2ccc(C)c(C)c2)cc1,10,-1,5
CCC(C)C(OC1OC(C)C(O)C(O)C1O)C(C)C(=O)C(C)/C=C(\C)CC(C)C(O)C(C)C(=O)O (stereo unspecified),/,/,-4
C[n+]1cc(-c2ccc3ccccc3n2)cc2ccccc21,?,1,/
C=C1C(=O)O[C@@H]2[C@H]3C(=C)[C@@H](O[C@@H]4O[C@H](CO)[C@@H](OC(=O)/C=C/c5ccc(O)c(O)c5)[C@H](O)[C@H]4O)C[C@H]3C(=C)C[C@@H](O)[C@@H]12,/,/,7
Cc1ccc(OCC(=O)Nc2ccc3oc(-c4c(F)c(F)c(F)c(F)c4F)nc3c2)cc1,-12,/,0
CC(=O)Nc1ccc(NC(=O)CNS(=O)(=O)c2c(C)cc(C)cc2C)cc1,-3,5,-6
COc1ccccc1C1CCN(S(=O)(=O)c2ccccc2Br)CC1,-4,0,/
C[C@H]1CN([C@@H](C)CO)C(=O)c2cc(NS(C)(=O)=O)ccc2O[C@H]1CN(C)Cc1ccc(Cl)c(Cl)c1,14,-1,-1
SMILES,NOMO-1 viab,PD-1 reverse act,STK33 kin inh
CC(C)c1ccccc1Oc1coc2cc(OCC(=O)Nc3ccccc3F)ccc2c1=O,28,1,-1
O=S(=O)(CCc1ccncc1)c1ccccc1,-4,0,/
Cc1c(C)c(C)c(CSc2ccccc2N)c(C)c1C,91*,-2,/
C[C@H]1CN([C@@H](C)CO)C(=O)c2cccc(NC(=O)C3CCCCC3)c2O[C@H]1CN(C)Cc1ccc(Cl)c(Cl)c1,49,-2,/
Cc1cc(C(=O)Nc2cccc3c2O[C@@H](CN(C)Cc2ccc(Cl)c(Cl)c2)[C@@H](C)CN([C@H](C)CO)C3=O)n(C)n1,92*,-6,/
O=[N+]([O-])c1cc(C(F)(F)F)ccc1Sc1nnc(CCCO)n1-c1ccccc1,29,-4,0
CC[C@H](NS(=O)(=O)c1ccc(C)cc1)C(=O)Oc1cc2oc(=O)cc(C)c2cc1Cl,25,1,1
COc1ccc(OC)c(NC(=O)CSc2nnc(-c3cccnc3)s2)c1,110*,/,3
O=C1O[C@H](c2ccccc2)[C@H](c2ccccc2)N2[C@H]1[C@@H](C(=O)N1CCN(c3ncccn3)CC1)[C@]1(C(=O)Nc3ccc(C#CC4=CCCCC4)cc31)[C@H]2c1ccccc1OCCO,/,/,8
COc1ccc(OC)c(C(=O)CCC(=O)Nc2ccc(Cl)cc2)c1,8,/,-4
CS(=O)(=O)N(CC(N)=O)c1cc(Cl)c(Cl)cc1Cl,1,3,1
C[C@@H]1CN([C@@H](C)CO)C(=O)c2cc(NC(=O)Nc3ccc(C(F)(F)F)cc3)ccc2O[C@@H]1CN(C)S(=O)(=O)c1cccs1,109*,-3,3
CC1OC(OC(=O)C2=CC3CC(C)(C)CC34C(C)OC(=O)CC24)C(O)C(O)C1O (stereo unspecified),-1,0,-1
Cc1cc(C)c(S(=O)(=O)NCC(=O)Nc2ccc(C(C)C)cc2)c(C)c1,95*,-6,-1
COc1ccc(C(=O)CCC(=O)Nc2ccc(C(=O)O)cc2)cc1OC,31,1,1
O=C1NCCN1CCNC(=S)Nc1cc(C(F)(F)F)cc(C(F)(F)F)c1,9,0,/
COc1ccccc1C(=O)NCCCn1cc(Br)c(C)n1,-6,1,-2
COc1ccc(CN(C)C[C@H]2OCCCC[C@@H](C)Oc3ccc(NC(=O)Nc4ccc(OC)cc4)cc3C(=O)N([C@H](C)CO)C[C@@H]2C)cc1,8,-1,-3
C[C@@H]1CN([C@H](C)CO)C(=O)Cc2cc(NC(=O)Nc3ccc(F)cc3)ccc2O[C@@H]1CN(C)Cc1ccc(Oc2ccccc2)cc1,114*,-6,0
CCOC(=O)c1c(NC(=O)CSc2nc3ccccc3c(=O)[nH]2)sc2c1CCCC2,107*,-5,0
C/C=C/C/C=C/CCC(=O)[C@H]1O[C@H]1C(N)=O,114*,/,-1
COc1cc(O)c(C(=O)CCc2ccccc2)c(O)c1Cc1ccccc1O,?,0,-1
C[C@H]1CN([C@@H](C)CO)C(=O)Cc2cc(NC(=O)Nc3ccccc3)ccc2O[C@@H]1CN(C)CC1CCCCC1,101*,4,3
C[C@H]1CN([C@@H](C)CO)C(=O)c2cccc(N(C)C)c2O[C@@H]1CN(C)Cc1ccc(Cl)c(Cl)c1,45,-2,/
COc1cc(S(=O)(=O)NCc2ccccn2)ccc1Br,-15,/,1
C[C@@H]1CN([C@H](C)CO)C(=O)c2cccc(NC(=O)CCCCCC(=O)Nc3ccccc3N)c2O[C@@H]1CN(C)Cc1ccc(-c2ccccc2)cc1,126*,0,/
Cn1c(CSCc2ccccc2)c(C#N)c2ccccc21,16,0,/
C[C@@H]1CN([C@H](C)CO)C(=O)Cc2cc(NC(=O)Nc3ccc(C(F)(F)F)cc3)ccc2O[C@@H]1CN(C)S(=O)(=O)c1ccc(Cl)cc1,15,0,-3
C[C@H](CO)N1C[C@H](C)[C@H](CN(C)CC2CCCCC2)Oc2c(NC(=O)CCCCCC(=O)Nc3ccccc3N)cccc2C1=O,63,1,/

# Screens from PubChem.
